Assay results taken from PubChem BioAssay (NCATS).
Records with an inconclusive call do not appear. The source made the active and inactive calls. Calls follow the shape of the dose curve; as a rule, active = well fitted cell-killing curve with a large enough effect; inconclusive = small, poorly fitted or top-dose-only effect; inactive = flat fitted curve, though single readings scatter.

Assay: Cellular viability qHTS for adrenocortical cancer (ACC) cell line SW-13 (AID 1963989); also: nearly all actives have a fitted effect of over 65% in size;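 as to activity (max response): cells grown in serum-free medium with ITS supplement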
Conditions: SW-13 ACC cells viability, CellTiter-Glo, 48 h; activity (max response): hits give low values
Outline: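 Luminescent ATP read-out (CellTiter-Glo, 20 min at room temperature) measured metabolically competent SW-13 cells after 48 h compound treatment. Final concentrations spanned up to 46 uM; bortezomib served as positive control.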
% is scaled to controls: 0 for no effect and ±100 for the full control effect; potency is read from the fitted curve at half-maximal effect.

| SMILES | Potency | activity (max response) |
| --- | --- | --- |
| COc1cc2c(NC3CCN(C4CCCCC4)CC3)nc(N3CCCN(C(C)C)CC3)nc2cc1OCCCN1CCCCC1 | 3.16 µM (active) | – |
| C=CC(=O)Nc1ccc(F)c(-c2ncnc3[nH]cc(C(=O)OCC)c23)c1 | 22.4 µM (active) | – |
| N#Cc1ccc(N(Cc2ccc(Br)cc2)n2cnnc2)cc1 | – | -0.886% (inactive) |
